Screening results: PubChem, National Center for Advancing Translational Sciences (NCATS)
An excerpt weighted towards active compounds, which were near 7% of everything screened.
PI5P4Ka inh – blocks human PI5P4K alpha kinase activity; P48426; PI5P4Kalpha enzyme, ADP-Glo luminescence, 60 min; active compounds read low; max response, %; 330,000 compounds, 1.2% hits; AID 652105; active = max response of -50% or lower; inconclusive = between -30% and -50%; inactive = -30% or higher; also: value at the top dose of about 77 µM; % is scaled to controls: 0 for no effect and ±100 for the full control effect
Target sequence (P48426 whole entry, looked up): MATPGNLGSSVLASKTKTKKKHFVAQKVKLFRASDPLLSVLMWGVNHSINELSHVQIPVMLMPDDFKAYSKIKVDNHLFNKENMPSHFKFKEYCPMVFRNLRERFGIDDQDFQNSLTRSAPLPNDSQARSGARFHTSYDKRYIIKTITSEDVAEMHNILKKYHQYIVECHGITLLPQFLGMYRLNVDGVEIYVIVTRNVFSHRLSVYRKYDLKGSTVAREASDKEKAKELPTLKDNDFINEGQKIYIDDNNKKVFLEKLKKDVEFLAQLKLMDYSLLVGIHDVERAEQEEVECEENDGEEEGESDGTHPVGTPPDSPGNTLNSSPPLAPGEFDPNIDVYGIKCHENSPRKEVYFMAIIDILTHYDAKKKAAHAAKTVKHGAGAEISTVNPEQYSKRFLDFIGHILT
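Single end-point luminescence (ADP-Glo) quantified ADP from PI5P4Kalpha turnover; ATP 5 microM final, 1 h at RT, 0.1% CHAPS and 0.28 mM EGTA in HEPES pH 7.4.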
HP1b binding inh – HP1-beta chromodomain-methylated histone interaction inhibition; AlphaScreen HP1-beta / biotin-H3K9me3 peptide binding; Potency, µM (doses to about 114 µM), for inactives: at the highest dose activity change, negative = inhibition, usual class: inhibitors; 390,000 compounds, 0.56% hits; also: potency is read from the fitted curve at half-maximal effect; nearly all actives have a fitted effect of over 70% in size
Target sequence (P83916 whole entry, looked up): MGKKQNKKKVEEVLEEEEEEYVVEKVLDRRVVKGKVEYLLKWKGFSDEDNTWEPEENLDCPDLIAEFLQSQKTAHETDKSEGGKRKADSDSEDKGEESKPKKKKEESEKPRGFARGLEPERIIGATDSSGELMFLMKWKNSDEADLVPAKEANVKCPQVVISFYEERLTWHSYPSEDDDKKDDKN
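HP1-beta protein (50 nM final) preincubated 30 min at room temperature with biotinylated H3(1-18)K9me3 peptide (50 nM) in PBS pH 7.4, 0.01% Tween-20, then compound added for 30 min. AlphaScreen streptavidin donor/nickel chelate acceptor beads (10 ug/mL final), 30 min dark, luminescence read.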
BAZ2B inh – blocks human BAZ2B | AlphaScreen BAZ2B-H3K14Ac peptide displacement | Q9UIF8 | AID 504333 | 360,000 compounds, 4.4% hits | Potency, µM (series often up to 114 µM), for the others: at the highest dose activity change, negative = inhibition, usual class: inhibitors; also: potency is read from the fitted curve at half-maximal effect; % is scaled to controls: 0 for no effect and ±100 for the full control effect; nearly all actives have a fitted effect of over 60% in size
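In this displacement format the biotinylated H3(5-23) peptide acetylated at Lys14 serves as ligand at 50 nM, with BAZ2B at 50 nM in PBS pH 7.4 containing 0.01% Tween-20. Donor and acceptor beads are 10 ug/mL final.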
PLK1 PBD inh – blocks phosphopeptide binding to human PLK1 polo-box domain | Potency, µM, for the others: max response, negative = inhibition, actives largely listed as inhibitors | Plk1 PBD binding of FITC phosphopeptide, fluorescence polarization | 360,000 compounds, 2.8% hits | AID 720504; also: potency is read from the fitted curve at half-maximal effect; series mostly up to about 57 µM; % is scaled to controls: 0 for no effect and ±100 for the full control effect; nearly all actives have a fitted effect of over 65% in size
KAT2A inh – GCN5L2 (KAT2A) acetyltransferase inhibition; Q92830; GCN5L2 HAT assay, ThioGlo1 CoA-SH fluorescence; Potency, µM (highest dose often 58.9 µM), inactives show at the top dose activity change, negative = inhibition, most hits filed as inhibitors; 390,000 compounds, 0.21% hits; AID 504327; also: potency is read from the fitted curve at half-maximal effect; % is scaled to controls: 0 for no effect and ±100 for the full control effect
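Free CoA generated was detected with ThioGlo1 (50uM) fluorescence at Ex340nm/Em540nm, read immediately and after 20 min at room temperature. Enzyme, 20 nM in HEPES pH 7.5 buffer, saw compounds 15 min before adding 75uM H3(1-25) peptide and 70uM acetyl-CoA.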
JMJD2A Tudor – inhibitors of human JMJD2A Tudor domain; AID 504339; AlphaScreen JMJD2A-Tudor / H3K4me3 peptide binding; Potency, µM (titrated, usually from 114 µM), for inactives: top-dose activity change, negative = inhibition, usual class: inhibitors; O75164; 390,000 compounds, 4.4% hits; also: potency is read from the fitted curve at half-maximal effect; % is scaled to controls: 0 for no effect and ±100 for the full control effect; nearly all actives have a fitted effect of over 50% in size
* marks the source's active call; other numbers are inactive results; u = inconclusive; x = no result shown; [ ] = another dose, or the depositor's remark. Unless noted, calls follow the shape of the dose curve; as a rule, active = well fitted curve in the direction sought with a large enough effect; inconclusive = small, poorly fitted or top-dose-only effect, or another doubt; inactive = no such curve, though single readings can be large; an effect the other way counts as inactive or inconclusive.

SMILES	PI5P4Ka inh	HP1b binding inh	BAZ2B inh	PLK1 PBD inh	KAT2A inh	JMJD2A Tudor
ClCc1csc(-c2ccc(Cl)cc2)n1	6.7	140.4%	8.1%	-14.6%	-1.0%	52.0%
COc1cc(Cc2cc(OC)c(O)c(OC)c2)cc(OC)c1O	-10.7	x	x	-3.4%	x	x
O=[N+]([O-])c1ccc(N2CCN(Cc3cccc([N+](=O)[O-])c3)CC2)cc1	3.6	-6.8%	u	-16.9%	-12.9%	u
Cc1ccccc1NC(=O)Cn1c(=O)n(Cc2ccc3c(c2)OCO3)c(=O)c2ccccc21	x	46.4%	u	x	2.3%	-3.1%
CC(C)Cc1nnc(NC(=O)c2ccc3c(c2)NC(=O)C(C)S3)s1 (stereo unspecified)	-1.9	24.6%	7.5%	-0.4%	-2.8%	0.0%
Cc1cc(=O)[nH]c(N/N=C/c2ccc(O)c(O)c2)n1	-16.3	9.6%[57 µM]	4.0%	-6.1%	-23.7%	2.82µM*
CCCS(=O)(=O)NC(=O)C1(C)CCCN(C(=O)c2ccc(F)c(Cl)c2)C1 (stereo unspecified)	3.0	x	x	-1.4%	x	x
O=[N+]([O-])c1ccccc1-c1ccc(/C=N/n2cnnc2)o1	x	-2.5%	-6.2%	-8.2%	37.9%	-29.1%
COC(=O)C1=C(C(=O)OC)[C@@H]2N(C)c3ccc(OC)cc3[C@@]23C[C@@H](C(=O)OC)N(C(=O)CC(C)C)C3=N1	6.0	u	x	3.3%	x	50.1µM*
CC(C)[C@H](N)c1nnc2n1N=C(c1ccc(Cl)cc1)CS2	-2.6	43.1%	-9.6%	3.8%	0.5%	8.0%
Cc1c(O)ccc2c(CC(=O)N[C@@H](Cc3ccc(O)cc3)C(=O)O)cc(=O)oc12	0.9	21.1%	-12.1%	-17.7%	-9.1%	-6.8%
O=C(Nc1nnc(-c2ccco2)o1)c1ccc2ccccc2c1	-5.9	48.1%	8.2%	u	-4.5%	-15.2%[57.1 µM]
Cc1ccc(C(=O)NCCCc2ccccc2)c(C)c1	u	3.2%	-7.9%	23.8µM*	-3.5%	u
COc1ccc(C2C(C(C)=O)=C(O)C(=O)N2c2cccnc2)cc1OC (stereo unspecified)	x	21.5%	u	0.6%	-0.1%	79.4µM*
O=[N+]([O-])c1ccc(N/N=C2\CC3CC=CC23)c([N+](=O)[O-])c1 (stereo unspecified)	-26.2	14.1µM*	3.16µM*	-13.6%	-16.1%	14.1µM*
O=C1Cc2cc(S(=O)(=O)Nc3cccc([N+](=O)[O-])c3)cc3c2N1CCC3	-1.6	17.4%	-6.1%	-19.1%	-5.6%	-12.7%
Cc1ccc(C)c(N=Cc2cc3c(cc2[N+](=O)[O-])OCO3)c1	-19.4	44.7µM*	20µM*	-22.4%	-12.4%	50.1µM*
N#CC1=C(N)OC2=C(CC/C2=C\c2ccccc2)C1c1ccccc1 (stereo unspecified)	u	u	89.1µM*	u	3.9%	u
N#Cc1cc2c(nc1SCc1ccncc1)CCC2	x	9.8%	3.5%	u	-2.1%	22.4µM*
CC(=O)OCCn1c(=O)c2cc3c(=O)n(CCOC(C)=O)c(=O)c3cc2c1=O	-16.6	-6.7%	x	11.9µM*	2.2%	-9.2%[11.4 µM]
CCCc1[nH]nc2c1C(c1ccc(O)cc1OCC)C(C#N)=C(N)O2 (stereo unspecified)	-19.2	5.3%	79.4µM*	-11.2%	-6.8%	-17.8%
O=[N+]([O-])c1ccccc1/C=C/CN1CCSCC1	7.2	u	50.1µM*	-12.7%	-0.7%	12.6µM*
Cc1ccc(-c2nc(CS(=O)(=O)CC(=O)Nc3ccc(Br)cc3F)c(C)o2)cc1	x	36.2%	u	x	-0.3%	-11.8%
Cc1cccc(-n2c(C)n[nH]c2=S)c1	x	14.7%	u	-9.2%	1.2%	10µM*
CC(C)CNC(=O)C(=O)NCC1OCCCN1S(=O)(=O)c1ccc2c(c1)OCCO2 (stereo unspecified)	6.3	30.4%	-2.3%	-1.2%	2.2%	-5.6%
SMILES	PI5P4Ka inh	HP1b binding inh	BAZ2B inh	PLK1 PBD inh	KAT2A inh	JMJD2A Tudor
Cc1ccccc1OCC(=O)Nc1ccc(NC(=O)c2ccco2)cc1	-15.9	-11.5%	-16.5%	21.2µM*	0.8%	-20.3%
COc1ccc(-c2c(C)nn3c(-c4ccccc4)cc(-c4ccccc4)nc23)cc1OC	x	u	u	x	14.6%	-26.9%
CCOC(=O)c1c(NC(=S)Nc2ccccc2)sc(C)c1C	x	-25.1%	2.8%	26.7µM*	-1.8%	-5.5%
CC1CCCCC1NC(=O)/C(C#N)=C/c1ccc2c(c1)OCCO2 (stereo unspecified)	5.2	41.2%	-4.9%	26.7µM*	-13.8%	-10.7%
CN1N=C(C(=O)N2CCc3c([nH]c4ccccc34)C2c2ccccc2Cl)CCC1=O (stereo unspecified)	-18.9	-22.6%	-14.8%	26.7µM*	1.8%	31.6µM*
CSc1ccc(C(=S)N2CCN(C(c3ccccc3)c3ccccc3)CC2)cc1	-1.9	-38.8%	-36.6%	13.4µM*	-12.1%	-30.5%
COc1ccc(CCNC(=O)c2c(C)oc3ncn(CC(C)C)c(=O)c23)c(OC)c1	x	24.3%	2.5%[57.1 µM]	x	-7.2%	-14.6%
C=CCN(C(=O)CCC(=O)Nc1cc(C)on1)C(C(=O)NC1CCCC1)c1ccc(CC)cc1 (stereo unspecified)	-7.0	-5.1%	1.9%	26.7µM*	-3.7%	u
Cc1ccc(-n2c(-c3cnccn3)n[nH]c2=S)c(Br)c1	-0.1	44.1%	-29.6%	1.5%	4.6%	15.8µM*
O=C1Nc2ccccc2/C1=C/c1ccc([N+](=O)[O-])cc1	-7.0	31.3%	-10.9%	4.7%	0.1%	-1.4%
Cc1ccc(NC(=O)c2c(C)nn(-c3ccccc3)c2Cl)cc1	-0.1	28.8%	0.9%	26.7µM*	14.8%	u
Cc1cc(=O)[nH]c(N/N=C/c2c(O)n(-c3ccccc3)c(=O)c3ccccc23)n1	u	0.0%	39.8µM*	10.9%	-11.6%	u
COc1ccc(CNc2ccc3c(c2)nc(C)n3C)cc1OC	0.5	14.8%	-19.6%	-3.0%	-8.0%	-13.8%
CCOc1cc(C(=O)Nc2ccc(N3CCN(C(C)=O)CC3)cc2)cc(OCC)c1OCC	-1.7	22.0%	-32.0%	6.2%	-1.6%	-9.0%
CCCNC(=O)c1onc(CS(=O)(=O)c2cccc(OC)c2)c1C(=O)NCCC	-3.3	37.6%	0.8%	4.8%	-2.8%	0.0%
COc1ccc2cc[nH]c2c1	0.4	-22.8%	u	21.2µM*	-1.8%	u
CC(=O)N1c2ccc(S(=O)(=O)N3CCC(C(=O)Nc4cccc(C)c4C)CC3)cc2CC1C (stereo unspecified)	-14.4	-9.2%	-24.6%	23.8µM*	-4.3%	u
CC(=NNC(=O)c1ccc(NS(=O)(=O)c2cccs2)cc1)c1ccc(OCC(N)=O)cc1	-28.9	28.9%	x	-7.0%	-5.5%	-7.9%
CCN(CC)c1ccc(NC(=O)COc2ccc(-n3cnnn3)cc2)cc1	0.4	u	x	1.5%	-6.8%	50.1µM*
